This passage reports AC50 and outcome results from PubChem BioAssay (EPA / NIEHS).

A word on the AC50: it is the concentration giving half of the maximal activity seen.

Values joined by “and” are separate entries in the source; they are usually repeats but may differ in a detail not shown here. Identical values can stand only once. Results filed as inconclusive are left out. Active and inactive are the calls of the source. How the source made its calls: active means hit-call score of the fitted dose curve at least 0.9, where 1 is the maximum; inconclusive means response in the unintended direction; inactive means score below 0.9.

Test system in the first test: not listed separately
Kind of test: ACEA_ER_AUC_viability: ACEA Biosciences xCELLigence Real-Time Cell Analysis on Estrogen Receptor Agonism for Viability (AID 2283782).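 Further: hit means loss of impedance signal meaning reduced cell growth or viability.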 In outline: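 Viability endpoint: reduced impedance area under the curve relative to DMSO, recorded by real-time electrode sensing over ~80 h of continuous exposure. Duplicate plates of T47D in hormone-depleted medium; eight concentrations, 1:4 dilutions, 100 uM maximum.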
In the case of `NC(=NCCCCCCN=C(N)/N=C(\N)Nc1ccc(Cl)cc1)/N=C(\N)Nc1ccc(Cl)cc1`, the AC50 is 8.38 µM (active) and 9.06 µM (active).

Turning to `Cc1ccc(S(=O)(=O)O)cc1`, the result was inactive.

Turning to `COc1cc([N+](=O)[O-])ccc1N`, the compound was classed as inactive.

`O=C1NS(=O)(=O)c2ccccc21`: the compound was called inactive.

Take `CCCCCCCCCCCC`: the AC50 is 50 µM (active) and 40.4 µM (active).

Turning to `CC(C)[C@@H]1CC[C@@H](C)C[C@H]1O`, the outcome was inactive.

Consider `CCCCC(CC)C(=O)O` (centres undefined), for which the result was inactive.

As to `CCCCc1oc2ccccc2c1C(=O)c1cc(I)c(OCCN(CC)CC)c(I)c1`, the AC50 was 11.5 µM (active).

In the case of `NS(=O)(=O)O`, the result was inactive.

Turning to `Cc1cc(C(C)(C)C)c(O)c(C(C)(C)C)c1`, the AC50 is 79.4 µM (active).

`CCC(C)c1ccccc1O` (centres undefined): the AC50 is 79.7 µM (active).

For the compound `Cc1ccc(C)c(S(=O)(=O)O)c1`, the compound was called inactive.

`CC(O)COc1ccccc1` (centres undefined): the outcome was inactive.

For the compound `CCCCc1ccc2ccccc2c1S(=O)(=O)O`, the outcome was inactive.

In the case of `O=C(CCCN1CCC(O)(c2ccc(Cl)cc2)CC1)c1ccc(F)cc1`, the outcome was inactive.

Regarding `CN(C)CCOC(c1ccccc1)c1ccccc1`, the AC50 was 50 µM (active).

For `Cc1cc(Cc2cc(C)cc(C(C)(C)C)c2O)c(O)c(C(C)(C)C)c1`, the AC50 was 11.4 µM (active).

On to `Cc1cc(C(=C2C=CC(=Nc3ccc(S(=O)(=O)O)cc3)C=C2)c2ccc(Nc3ccc(S(=O)(=O)O)cc3)cc2)cc(S(=O)(=O)O)c1N`, for which the outcome was inactive.

With `NCCN`, the compound was classed as inactive.

Consider `CCCCCCCCCCCCOC(=O)c1cc(O)c(O)c(O)c1`, for which the AC50 is 2.97 µM (active).

With `CCc1ccccc1O`, the compound was classed as inactive.

For `CCCCCCc1ccc(N)cc1`, the AC50 is 50 µM (active).

On to `CC(C)c1c(C(=O)Nc2ccccc2)c(-c2ccccc2)c(-c2ccc(F)cc2)n1CC[C@@H](O)C[C@@H](O)CC(=O)O`, for which the AC50 is 2.91 µM (active).

Take `NCc1cccc(CN)c1`: the compound was classed as inactive.

The target in another test is AR (gene 367) (UniProt P10275). Kind of test: ACEA_AR_agonist_80hr: ACEA Biosciences xCELLigence Real-Time Cell Analysis on Androgen Receptor Agonism for Proliferation (AID 2283783).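 Further: hits increase impedance growth signal above DMSO baseline.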 The method, boiled down: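 Eight concentrations, 1:4 serial dilution from a 100 uM final top, in biological duplicate. Impedance-based real-time growth of 22Rv1 cells after overnight baseline, recorded hourly and read at 80 hours. Controls: testosterone, MG132, assay media.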
AR (gene 367), sequence (P10275 whole entry, looked up): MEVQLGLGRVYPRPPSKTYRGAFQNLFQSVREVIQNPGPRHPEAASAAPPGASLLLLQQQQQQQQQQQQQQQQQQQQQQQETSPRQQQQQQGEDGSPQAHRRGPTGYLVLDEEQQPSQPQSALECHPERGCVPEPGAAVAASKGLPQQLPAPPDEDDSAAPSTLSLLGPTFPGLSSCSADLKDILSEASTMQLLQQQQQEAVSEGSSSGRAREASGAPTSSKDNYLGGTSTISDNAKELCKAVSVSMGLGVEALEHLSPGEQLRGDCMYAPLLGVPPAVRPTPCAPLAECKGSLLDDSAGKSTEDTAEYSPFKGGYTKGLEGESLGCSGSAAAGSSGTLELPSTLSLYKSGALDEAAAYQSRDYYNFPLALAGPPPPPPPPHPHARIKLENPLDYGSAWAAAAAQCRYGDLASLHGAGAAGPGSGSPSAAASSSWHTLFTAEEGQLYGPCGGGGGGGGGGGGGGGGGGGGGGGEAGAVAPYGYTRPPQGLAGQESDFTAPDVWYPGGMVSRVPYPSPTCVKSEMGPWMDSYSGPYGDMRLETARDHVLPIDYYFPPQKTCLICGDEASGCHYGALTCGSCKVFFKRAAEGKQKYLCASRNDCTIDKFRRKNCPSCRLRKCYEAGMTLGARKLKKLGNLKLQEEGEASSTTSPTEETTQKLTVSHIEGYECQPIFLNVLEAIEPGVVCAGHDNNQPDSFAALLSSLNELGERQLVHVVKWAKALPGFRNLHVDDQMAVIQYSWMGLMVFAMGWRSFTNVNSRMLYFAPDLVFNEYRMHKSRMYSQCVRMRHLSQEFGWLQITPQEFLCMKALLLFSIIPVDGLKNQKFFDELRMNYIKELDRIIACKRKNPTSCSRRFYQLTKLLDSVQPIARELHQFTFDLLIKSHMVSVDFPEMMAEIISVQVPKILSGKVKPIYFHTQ
Regarding `NC(=NCCCCCCN=C(N)/N=C(\N)Nc1ccc(Cl)cc1)/N=C(\N)Nc1ccc(Cl)cc1`, the compound was classed as inactive.

Take `CN(Cc1cnc2nc(N)nc(N)c2n1)c1ccc(C(=O)N[C@@H](CCC(=O)O)C(=O)O)cc1`: the call was inactive.

For the compound `CN(C)CCOC(c1ccccc1)c1ccccc1`, the result was inactive.

On to `CCCCCCc1ccc(N)cc1`, for which the call was inactive.

Test system in another test: not listed separately
The test can be described thus: STM_H9_NormalizedViability: Cytotoxicity Assessment at 120 hours in the Stemina devTOX quickPredict H9 human embryonic stem cell (hESC)-based Assay (AID 2283784). In outline:
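Here, H9 cells received test compound with daily medium renewal. Each plate included methotrexate references (1uM, 5 nM), 0.1% DMSO and media blanks; CellTiter-Fluor RFU was normalized to DMSO.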
On to `OCC(CO)(CBr)CBr`, for which the result was inactive.

On to `CN(Cc1cnc2nc(N)nc(N)c2n1)c1ccc(C(=O)N[C@@H](CCC(=O)O)C(=O)O)cc1`, for which the AC50 is 0.0867 µM (active).

With `CCCCC(CC)C(=O)O` (centres undefined), the result was inactive.

As to `CCCCc1oc2ccccc2c1C(=O)c1cc(I)c(OCCN(CC)CC)c(I)c1`, the AC50 is 4.41 µM (active).

As to `O=C(CCCN1CCC(O)(c2ccc(Cl)cc2)CC1)c1ccc(F)cc1`, the result was inactive.

`CN(C)CCOC(c1ccccc1)c1ccccc1`: the AC50 was 8.23 µM (active).

Regarding `Cc1[nH]nc2c1N=C(c1ccccc1Cl)c1cc([N+](=O)[O-])ccc1N2`, the concentration at half-maximal activity (AC50) is 1.99 µM (active).

The target in another test is AR (gene 367) (UniProt P10275). Kind of test: ACEA_AR_antagonist_80hr: ACEA Biosciences xCELLigence Real-Time Cell Analysis on Androgen Receptor Antagonism for Proliferation (AID 2283787).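 Further: 22Rv1 human prostate cancer cells with growth followed by electrical impedance; hits lower the impedance growth signal relative to DMSO.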 In outline: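 Impedance-based real-time growth of 22Rv1 prostate cells, read 80 h after dosing. Eight concentrations, 1:4 series, top 100 uM final (0.5% DMSO), n = 2; signal decrease scored against DMSO.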
Consider `NC(=NCCCCCCN=C(N)/N=C(\N)Nc1ccc(Cl)cc1)/N=C(\N)Nc1ccc(Cl)cc1`, for which the AC50 is 9.25 µM (active).

Turning to `COc1cc([N+](=O)[O-])ccc1N`, the half-maximal activity concentration (AC50) was 2.99 µM (active).

`CC(C)[C@@H]1CC[C@@H](C)C[C@H]1O`: the AC50 was 0.48 µM (active).

With `CN(Cc1cnc2nc(N)nc(N)c2n1)c1ccc(C(=O)N[C@@H](CCC(=O)O)C(=O)O)cc1`, the AC50 is 0.39 µM (active).

For `CC(O)COc1ccccc1` (centres undefined), the compound was called inactive.

In the case of `CCCCc1ccc2ccccc2c1S(=O)(=O)O`, the outcome was inactive.

Take `Cc1cc(C(=C2C=CC(=Nc3ccc(S(=O)(=O)O)cc3)C=C2)c2ccc(Nc3ccc(S(=O)(=O)O)cc3)cc2)cc(S(=O)(=O)O)c1N`: the outcome was inactive.

For `CCCCCCc1ccc(N)cc1`, the compound was called inactive.

Take `CC(=O)Nc1ccc(O)cc1`: the compound was called inactive.
